Laboratory results taken from PubChem BioAssay (Tox21).
“And” between values parts separate entries of the source, which are not always exact repeats. Equal values may be shown once. Records with an inconclusive call do not appear. A structure can be active in one record and inactive in another. The source made the active and inactive calls. The call rests on the fitted dose curve.

test: Nuclear factor erythroid 2-related factor 2/antioxidant responsive element (Nrf2/ARE) small molecule agonists: luciferase reporter gene qHTS assay in human keratinocytes (AID 1919969); details: KeratinoSens HaCaT ARE-luciferase, luminescence, 24 h; series mostly up to 92.4 µM; activity, positive = activation: at the top concentration; further: nearly all actives have a fitted effect of over 35% in size
Description: National Center for Advancing Translational Sciences [NCATS]
Division of Preclinical Innovation [DPI]
U.S. Environmental Protection Agency [EPA]
National Institutes of Environmental Health Sciences [NIEHS]
National Toxicology Program [NTP]
U.S. Food and Drug Administration [FDA]
Oxidative stress has been implicated in the pathogenesis of a variety of diseases ranging from cancer to neurodegeneration. The antioxidant response element (ARE) signaling pathway plays an important role in the amelioration of oxidative stress. The KeratinoSens (Givaudan, Switzerland) is an in vitro test method which quantifies luciferase induction as a measure of activation of Keap1-Nrf2-antioxidationt/electrophile response element (ARE) dependant pathway in HaCaT human keratinocytes stably transfected with a selectable plasmid. The KeratinoSens assay is a cell-based assay with a reporter cell line to detect potential skin sensitizers by their ability to induce the Nrf2/ARE-response. The activation of the report gene under culture conditions can be detected by ONE-Glo Luciferase Assay System (Promega, Madison, WI). This cell line has been used to screen the Tox21 10K compound library to identify agonists that induce oxidative stress. The cytotoxicity of the Tox21 compound library against the KS-ARE cell line was tested in parallel by measuring the cell viability using CellTiter- Fluor assay system (Promega, Madison, WI) in the same wells.
HaCaT derived cell line KeratinoSens were dispensed at 1,500 cells/5uL/well in 1536-well white wall/solid bottom plates using a Multidrop Combi (ThermoFisher Scientific, Waltham, MA) dispenser. After the assay plates were incubated at 37 C/5% CO2 for 5 h, 23 nL of compounds dissolved in DMSO, positive controls or DMSO only was transferred to the assay plate by a pintool workstation (Kalypsys, San Diego, CA). The plates were incubated at 37 C/5% CO2 for 23 h, followed by addition of 1uL/well of CellTiter-Fluor reagent into the assay plates using a Flying Reagent Dispenser (Aurora Discovery, San Diego, CA) for cell viability readout that measures cytotoxicity. After 1 h incubation at 37 C/5% CO2 the fluorescence intensity was measured using a ViewLux (PerkinElmer, Shelton, CT) plate reader. Then 4uL/well of One-Glo were added using a Flying Reagent Dispenser. After the plates were incubated at room temperature for 30 min, the luminescence intensity in the assay plates was measured using ViewLux plate reader.
On the % scale 0 is the no-effect control and ±100 the full control effect; potency means the concentration at half of the fitted maximal effect.

Row | SMILES | activity, positive = activation | Potency
1 | CCCC(=O)C(C)=O | -9.77% (inactive) | 
2 | CCN1C(=O)c2ccccc2C1Nc1ccc(OCCN2CCCCC2)cc1 (stereo not given) | -3.89% [at 42.5 µM] (inactive) | 
3 | O=C[C@H](O)[C@@H](O)[C@H](O)[C@H](O)CO | -1.57% (inactive) | 
4 | CNCCS(=O)(=O)O | 2.08% (inactive) | 
5 | CCOC(=O)c1ccc(C)cc1 | -9.78% (inactive) | 
6 | CC(C)(CO)[C@@H](O)C(=O)NCCC(=O)O | -2.07% (inactive) | 
7 | O=c1[nH]c2cc(C(F)(F)F)c(N3CCOCC3)cc2n(CP(=O)(O)O)c1=O | -1.24% [at 42.5 µM] (inactive) | 
8 | CCCC(C)CO (stereo not given) | 1.53% (inactive) | 
9 | Cc1c(N)cccc1C(F)(F)F | -0.459% [at 42.5 µM] (inactive) | 
10 | O=C(C(=O)c1ccccc1)c1ccccc1 | -9.85% (inactive) | 
11 | NC(=O)NC1N=C([O][Al])NC1=O (stereo not given) | -1.51% [at 42.5 µM] (inactive) | 
12 | C1=CCC2CC=CC2C1 (stereo not given) | 16.5% (inactive) | 
13 | O=C(O)CCS | 0.519% (inactive) | 
14 | OCCOc1ccc(OCCO)cc1 | 9.36% (inactive) | 
15 | CCCCCCCCCCCCCCCC | 5.76% (inactive) | 
16 | COS(C)(=O)=O |  | inactive
17 | NCc1ccc(S(N)(=O)=O)cc1 | -2.77% [at 42.5 µM] (inactive) | 
18 | NCCOCCN | 4.32% (inactive) | 
19 | O=C(O)CSCC(=O)NC1CCSC1=O (stereo not given) | -2.84% [at 42.5 µM] (inactive) | 
20 | CN(Cc1cnc2nc(N)nc(N)c2n1)c1ccc(C(=O)N[C@@H](CCC(=O)O)C(=O)O)cc1 |  | inactive

Row | SMILES | activity, positive = activation | Potency
21 | CCC(C)C1N=C(C)C(C)S1 (stereo not given) | 14.3% (inactive) | 
22 | CC(C)(C)CC(C)(C)c1ccc(O)c(-n2nc3ccccc3n2)c1 | 8.94% (inactive) | 
23 | OC1OC[C@@H](O)[C@H](O)[C@H]1O (stereo not given in full) | -10.1% (inactive) | 
24 | CC1CC(O)CC(C)(C)C1 (stereo not given) | -1.54% (inactive) | 
25 | CC(=O)OCc1ccco1 |  | inactive
26 | CCN(C=O)CC | -3.22% (inactive) | 
27 | NCCC(O)(P(=O)(O)O)P(=O)(O)O | -1.07% [at 42.5 µM] (inactive) | 
28 | CO/N=C(/C(=O)N[C@@H]1C(=O)N2C(C(=O)O)=C(COC(N)=O)CS[C@H]12)c1ccco1 | 1.66% (inactive) | 
29 | C1=COCCC1 | -5.28% (inactive) | 
30 | CC1=CC(=O)c2ccccc2C1=O |  | 13.3 µM (active)
31 | C=CC(C)(O)CC/C=C(\C)CCC=C(C)C (stereo not given) | 25.7% (inactive) | 
32 | CCCc1c2oc(C(=O)O)cc(=O)c2cc2c(=O)cc(C(=O)O)n(CC)c12 | 0.453% [at 42.5 µM] (inactive) | 
33 | CCCC[O][Al]([O]CCCC)[O]CCCC | -16.7% (inactive) | 
34 | CCc1occc(=O)c1O | 4.53% (inactive) | 
35 | NCCO |  | inactive and 27.3 µM (active)
36 | CCC(C)(C)C1CCCCC1OC(C)=O (stereo not given) | 1.69% (inactive) | 
37 | Cc1ccc(N=Nc2c(O)ccc3ccccc23)c(C)c1 |  | 2.66 µM (active)
38 | CCCCCC(C)=O |  | inactive and 27.3 µM (active)
39 | CN1C(CCl)Nc2cc(Cl)c(S(N)(=O)=O)cc2S1(=O)=O (stereo not given) | 2.69% [at 42.5 µM] (inactive) | 
40 | CNC(=O)[C@H]1O[C@@H](n2cnc3c(NCc4cc(Cl)ccc4OCc4cc(C)no4)ncnc32)[C@H](O)[C@@H]1N | 0.529% (inactive) | 
